These results are taken from ChEMBL document CHEMBL2218924, “A broad activity screen in support of a chemogenomic map for kinase signalling research and drug discovery” (Biochem J, 2013).

The target of this test is Mast/stem cell growth factor receptor Kit (Homo sapiens) (UniProt P10721). To be noted: at 10 µM.
Mast/stem cell growth factor receptor Kit (Homo sapiens), sequence (P10721 whole entry): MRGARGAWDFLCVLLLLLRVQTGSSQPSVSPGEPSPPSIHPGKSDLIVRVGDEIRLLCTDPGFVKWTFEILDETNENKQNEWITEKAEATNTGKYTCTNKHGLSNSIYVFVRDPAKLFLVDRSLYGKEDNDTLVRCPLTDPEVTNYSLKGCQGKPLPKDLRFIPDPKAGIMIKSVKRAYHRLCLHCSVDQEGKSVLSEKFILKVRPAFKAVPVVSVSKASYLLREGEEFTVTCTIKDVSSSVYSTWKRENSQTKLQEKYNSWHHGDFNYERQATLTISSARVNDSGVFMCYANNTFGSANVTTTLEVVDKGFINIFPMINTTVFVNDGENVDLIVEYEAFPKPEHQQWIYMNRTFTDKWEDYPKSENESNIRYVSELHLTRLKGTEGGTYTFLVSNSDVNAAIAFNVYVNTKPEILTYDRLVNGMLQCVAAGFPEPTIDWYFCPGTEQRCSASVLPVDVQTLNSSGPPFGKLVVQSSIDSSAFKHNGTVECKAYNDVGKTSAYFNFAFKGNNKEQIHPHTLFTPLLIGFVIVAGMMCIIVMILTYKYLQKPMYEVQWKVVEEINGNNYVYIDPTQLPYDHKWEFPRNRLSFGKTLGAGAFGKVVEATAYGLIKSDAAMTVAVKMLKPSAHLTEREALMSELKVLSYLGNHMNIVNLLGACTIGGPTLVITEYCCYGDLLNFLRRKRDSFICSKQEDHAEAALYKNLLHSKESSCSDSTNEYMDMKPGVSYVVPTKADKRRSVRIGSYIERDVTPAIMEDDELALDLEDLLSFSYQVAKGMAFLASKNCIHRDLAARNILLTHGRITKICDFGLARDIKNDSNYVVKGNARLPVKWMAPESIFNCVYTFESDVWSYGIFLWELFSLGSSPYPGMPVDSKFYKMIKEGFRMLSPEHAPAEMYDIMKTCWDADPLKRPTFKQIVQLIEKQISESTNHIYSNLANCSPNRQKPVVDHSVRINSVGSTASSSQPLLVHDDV
For the compound `O=C1Nc2ccc3ncsc3c2/C1=C/c1c[nH]cn1`, the residual activity came out at 4%. Turning to `CCn1cnc2c(Nc3cccc(Cl)c3)nc(N[C@@H]3CCCC[C@@H]3N)nc21`, the residual activity stood at 86%. As for `O=c1[nH]c2ccccc2n1C1CCN(Cc2ccc(-c3nc4cc5[nH]cnc5cc4nc3-c3ccccc3)cc2)CC1`, the residual activity was determined as 87%. Take `c1cc(-c2cnn3cc(-c4ccc(OCCN5CCCCC5)cc4)cnc23)ccn1`: the residual activity worked out at 2%. Next, `C[S+]([O-])c1ccc(-c2nc(-c3ccc(F)cc3)c(-c3ccncc3)[nH]2)cc1` (configuration not stated): 102%.

In the case of `CC(C)[C@H](CO)Nc1nc(Nc2cccc(Cl)c2)c2ncn(C(C)C)c2n1`, the residual activity is 98%. Turning to `COc1cc2ncnc(Nc3ccc(OCc4ccccc4)cc3)c2cc1OC`, the residual activity is 29%. Next, `CCc1nc(-c2ccc(OC)cc2)[nH]c1-c1ccncc1`: 104%. Turning to `O=[N+]([O-])/C=C/c1ccc2c(c1)OCO2`, the residual activity worked out at 99%. Turning to `COc1cc(OC)c(/C=C2\C(=O)Nc3ccccc32)c(OC)c1`, the residual activity is 105%. The same measure for `COc1ccc2c(c[n+](C)c3c4cc5c(cc4ccc23)OCO5)c1OC`: 95%.

In the case of `COC(=O)[C@@]1(O)C[C@H]2O[C@]1(C)n1c3ccccc3c3c4c(c5c6ccccc6n2c5c31)C(=O)NC4`, the residual activity worked out at 20%.
